PubChem BioAssay

Assays:
[1] = test system: Human papillomavirus type 1a protein E7 (residues 44-93); assay: small molecules binding HPV E7 44-93 – biochemical, small-molecule microarray, residues 44-93, 635 nm fluorescence, primary screen (AID 1108); settings: fluorescence 635 nm, higher = more signal;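 also: E7 fragment applied at 1 µg/mL in TBST for 1 h at 4 C; score combines spot fluorescence with its signal to noise ratio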
[2] = hepatitis C replication reporter changes, two-sided – Huh7 cells, luciferase reporter, HCV replication inhibitor project, primary screen (AID 1109); settings: Huh7 HCV replicon luciferase reporter, 48 h; higher = more signal;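 also: huh7 hepatoma cells harbouring a luciferase neomycin HCV replicon reporter; luciferase luminescence as measure of HCV replicon replication; test concentration not given here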
[3] = biological target: Left-right determination factor 2 (Homo sapiens) (UniProt O00292); assay: small molecules binding LEFTY2 protein – biochemical, small-molecule microarray, 635 nm fluorescence scan, primary screen (AID 1110); settings: higher = more signal
[4] = biological target: Calmodulin-1 (Homo sapiens) (UniProt P0DP23); assay: small molecules binding calmodulin-1 with EGTA – biochemical, small-molecule microarray, Cy5-labelled CALM1, profiling panel (AID 1111); settings: Cy5-CALM1 binding fluorescence, higher = more signal;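 also: labelled calmodulin applied in Tris saline Tween buffer holding calcium plus EGTA and DTT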
[5] = biological target: Calmodulin-1 (Homo sapiens) (UniProt P0DP23); assay: small molecules binding Ca-loaded calmodulin-1 – biochemical, small-molecule microarray, Cy5-labelled CALM1, plus calcium, artefact control for SMM control-protein annotation, profiling panel (AID 1112); settings: Cy5-CALM1 binding fluorescence, higher = more signal;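 also: score merges spot fluorescence with signal to noise from triplicate slides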
[6] = probe aWnt5a binding to arrayed compounds – biochemical, biotinylated probe, 635/667 nm fluorescence, primary screen (AID 1113); settings: small-molecule microarray, higher = more signal;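 also: score merges 667 nm fluorescence intensity with signal-to-noise per printed feature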
[7] = probe aShh binding to arrayed compounds – biochemical, biotinylated probe, 635/667 nm fluorescence, primary screen (AID 1114); settings: small-molecule microarray, higher = more signal;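 also: probe is biotin-labelled aShh protein from a stem cell growth factor screen; measures binding of labelled protein to compounds printed on the slide; score merges feature fluorescence at 667 nm with signal-to-noise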
[8] = probe aNog binding to arrayed compounds – biochemical, biotinylated probe, 635/667 nm fluorescence, primary screen (AID 1115); settings: small-molecule microarray, higher = more signal;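 also: probe is biotinylated aNog protein used at 0.15 µg/mL for 1 h at 4 C; z-score combines 667 nm fluorescence of each spot with its signal to noise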
[9] = biological target: Torsin-1A-interacting protein 1 (Homo sapiens) (UniProt Q5JTV8); assay: compound microarray binding of lysate hLAP1 – cell lysate, small-molecule microarray, COS7 lysate, 635/667 nm fluorescence, primary screen (AID 1116); settings: 635 nm fluorescence, higher = more signal
[10] = biological target: Alpha-bungarotoxin (Bungarus multicinctus) (UniProt P60615); assay: compounds binding labelled alpha-BTX control protein – biochemical, small-molecule microarray, Alexa647 label, 635/667 nm fluorescence, artefact control for SMM control protein annotation, profiling panel (AID 1117); settings: alpha-BTX-A647 binding fluorescence, higher = more signal
Sequence of Alpha-bungarotoxin (Bungarus multicinctus) (P60615 whole entry, looked up): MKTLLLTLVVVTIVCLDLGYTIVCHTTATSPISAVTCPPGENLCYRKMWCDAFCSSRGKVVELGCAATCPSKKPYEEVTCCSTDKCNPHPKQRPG

Sequence of Torsin-1A-interacting protein 1 (Homo sapiens) (Q5JTV8 whole entry, looked up): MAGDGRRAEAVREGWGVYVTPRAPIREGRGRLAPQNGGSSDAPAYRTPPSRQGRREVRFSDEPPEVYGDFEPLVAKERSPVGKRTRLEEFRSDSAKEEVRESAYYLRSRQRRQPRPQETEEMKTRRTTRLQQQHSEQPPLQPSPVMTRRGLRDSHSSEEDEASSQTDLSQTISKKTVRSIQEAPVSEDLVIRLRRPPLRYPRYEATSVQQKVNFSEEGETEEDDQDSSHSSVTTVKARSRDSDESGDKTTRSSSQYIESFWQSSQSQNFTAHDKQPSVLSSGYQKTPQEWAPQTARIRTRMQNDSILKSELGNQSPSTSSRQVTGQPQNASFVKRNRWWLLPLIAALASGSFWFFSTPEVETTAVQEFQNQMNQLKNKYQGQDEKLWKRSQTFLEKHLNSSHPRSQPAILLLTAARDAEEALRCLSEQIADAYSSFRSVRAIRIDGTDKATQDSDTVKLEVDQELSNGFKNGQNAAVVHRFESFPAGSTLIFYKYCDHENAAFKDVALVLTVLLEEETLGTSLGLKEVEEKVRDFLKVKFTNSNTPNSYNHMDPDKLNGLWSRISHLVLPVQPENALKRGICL
Sequence of Left-right determination factor 2 (Homo sapiens) (O00292 whole entry, looked up): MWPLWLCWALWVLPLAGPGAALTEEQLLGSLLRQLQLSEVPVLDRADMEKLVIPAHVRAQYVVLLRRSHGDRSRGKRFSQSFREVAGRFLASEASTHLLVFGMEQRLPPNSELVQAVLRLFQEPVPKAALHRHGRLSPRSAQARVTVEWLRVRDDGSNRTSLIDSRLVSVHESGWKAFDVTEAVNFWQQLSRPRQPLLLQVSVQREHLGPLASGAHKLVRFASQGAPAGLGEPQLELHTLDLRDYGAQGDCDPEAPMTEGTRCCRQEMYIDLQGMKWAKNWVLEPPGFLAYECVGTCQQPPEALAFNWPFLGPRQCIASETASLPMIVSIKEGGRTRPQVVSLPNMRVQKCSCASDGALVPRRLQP

Structure (SMILES) | composite z-score [1] | z-score [2] | composite z-score [3] | composite z-score [4] | composite z-score [5] | composite z-score [6] | composite z-score [7] | composite z-score [8] | composite z-score [9] | composite z-score [10]
[N-]=[N+]=NCc1ccccc1C[C@]1(C(=O)O)COC(c2ccc(OCCCO)cc2)=N1 | -0.523 | -0.35 | -1.47 | 0.0347 | 1.01 | -0.15 | -0.341 | -0.277 | -1.24 | -0.711
C=CCN1C(=O)[C@]2(O[C@H](CCO)[C@@H]([Si](C)(C)c3ccc(OC)cc3)[C@@H]2C)c2ccccc21 | 0.925 | -5.21 | -0.774 | -0.0667 | -0.0278 | -0.232 | -0.358 | -0.118 | -0.547 | -0.0693
CN(C)CCCNC(=O)[C@@]1(Cc2ccccc2I)c2ccccc2C(=O)N(Cc2ccccc2)[C@H]1c1ccc(CO)cc1 | 1.41 | -3.36 | 0.189 | -0.489 | -0.636 | 0.22 | -0.32 | 0.84 | 1.21 | 0.542
CN(C)CCCNC(=O)[C@@H]1c2ccccc2C(=O)N(C2Cc3ccccc3C2)[C@H]1c1ccc(CO)cc1 | 1.1 | -1.9 | -0.625 | -0.0693 | -0.875 | 0.0436 | 0.0766 | 0.467 | 0.814 | 0.438
C=CCC(OC(C)=O)[C@@H]1[C@@H](N(Cc2cccc3ccccc23)C(=O)c2cccc3ccccc23)c2cc(OCCCO)ccc2N1C(=O)Cc1ccc2ccccc2c1 (stereo not given in full) | 0.281 | 0.108 | -0.277 | -0.603 | -0.177 | -0.0685 | -0.138 | 0.255 | 0.0057 | -0.424
C=CC[C@@]1(C(=O)O)N=C(c2ccc(OCCCO)cc2)O[C@@H]1c1ccccc1CN=[N+]=[N-] | 0.895 | -1.99 | 0.461 | 1.83 | 0.608 | 0.115 | -0.0119 | 0.0139 | 0.976 | 0.974
CC(C)c1ccc(NN2C(C(O)C(C)C)C=CC3C(=O)N(c4ccccc4)C(=O)C32)cc1 (stereo not given) | 0.713 | 2.43 | 0.136 | 2.1 | 0.721 | 0.168 | 0.998 | 1.8 | 0.817 | 1.49
Cc1ccc(F)cc1S(=O)(=O)N[C@@H]1CCN(Cc2ccc3[nH]ccc3c2)C1 | 0.935 | -4.03 | 0.292 | -0.46 | -0.754 | -0.12 | -0.0709 | -0.295 | 0.144 | 0.431
CC(C)C[C@@H]1NC(=O)[C@H]2C[C@@H](C(=O)NCCCCCNC(=O)CS)[C@@H](c3ccc(O)cc3)N2C1=O | 1.46 | -0.28 | 0.679 | 1.03 | -0.568 | 0.23 | 0.203 | -0.324 | 0.602 | 1.54
COCCCN1C(=O)[C@@]2(Cc3ccccc31)c1ccccc1C(=O)N(Cc1ccccc1OC)[C@H]2c1ccc(CO)cc1 | -0.739 | -0.185 | -0.283 | 0.0145 | -0.0984 | 0.0759 | -0.138 | 0.417 | 0.145 | 0.212
COc1ccc([Si](C)(C)[C@@H]2[C@@H](CC(=O)N(CCO)Cc3ccccc3)O[C@]3(C(=O)N(Cc4ccc(N5CCC5=O)cc4)c4ccccc43)[C@H]2C)cc1 | -0.382 | -4.13 | 1.14 | 0.086 | 0.734 | -0.176 | 0.0898 | -0.194 | 0.357 | 0.295
C=C(COC)/C(=C/C[C@H](OC(=O)c1ccncc1)c1ccc(OCCO)cc1)c1cc(C(=O)OC)ccc1OC | 1.42 | -1.66 | 0.431 | 0.579 | -0.467 | 0.0077 | 0.157 | 0.484 | 1.18 | 1.23
